Unmarked numbers belong to inactive results. No rule for the calls is given here.

Here are results for 22 molecules from PubChem BioAssay.

Sequence of Pantothenate synthetase (Mycobacterium tuberculosis (strain ATCC 25618 / H37Rv)) (P9WIL5 whole entry, looked up): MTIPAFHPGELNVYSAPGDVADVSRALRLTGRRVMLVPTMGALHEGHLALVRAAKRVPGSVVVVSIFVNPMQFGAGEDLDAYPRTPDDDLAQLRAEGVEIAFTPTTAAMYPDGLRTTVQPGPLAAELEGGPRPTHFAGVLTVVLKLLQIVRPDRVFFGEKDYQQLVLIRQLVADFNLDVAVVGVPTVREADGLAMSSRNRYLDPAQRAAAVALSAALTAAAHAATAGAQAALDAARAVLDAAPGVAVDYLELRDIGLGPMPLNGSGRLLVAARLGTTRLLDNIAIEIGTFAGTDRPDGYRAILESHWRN

This assay has as its target Pantothenate synthetase (Mycobacterium tuberculosis (strain ATCC 25618 / H37Rv)) (UniProt P9WIL5). Briefly: Recombinant Mtb pantothenate synthetase (PanC) inhibitors, coupled enzyme, confirmatory (AID 375).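 Also: 0% = full reaction with vehicle and 100% = no enzyme background.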 To be noted: coupled enzyme assay; at 10 µM, stronger effect = higher value.
What is called inhibition is the share of the control response that was lost under treatment. Consider `COc1ccc(NC(=O)c2oc3ccc(S(=O)(=O)N4CCC5(CC4)OCCO5)cc3c2C)cc1`, for which the inhibition is 6%.
The result for `O=C(NCCN1CCCCCC1)c1ccc(CS(=O)(=O)c2ccc(Br)cc2)o1` reads 0%; that for `O=C(O)CCCCCNc1nc(=S)[nH]c2ccccc12`, 0%; that for `CC(C)OC(=O)CSc1nnc(-c2ccc(C(C)(C)C)cc2)n1N`, 0%.
The result for `COc1ccc(N2C(=O)C(Cl)=C(N3CCCC3)C2=O)cc1` reads 0%.
The result for `CC(C)C(=O)N1CCN(c2nc(-c3ccccc3)c3c(c2C#N)CCCC3)CC1` reads 0%; that for `COc1ccc(N2C(=O)CC(N3CCN(c4ccccc4F)CC3)C2=O)cc1` (configuration not stated), 0%.
Turning to `CCOc1ccc(NC(=O)c2ccccc2O)cc1`, the inhibition is 0%.
Regarding `COCCn1c(SCC(=O)c2ccccc2)nc2c(c1=O)SC(C)C2` (configuration not stated), the inhibition is 0%.
The result for `Cc1cccc(-n2nnc(C(=O)NCc3ccccc3)c2N)c1` reads 0%; that for `Cc1ccc(C(=O)Nc2ccc3c(c2)OCO3)o1`, 0%; that for `CCN(C1CCCCC1)S(=O)(=O)c1ccc(OC)c(C)c1`, 0%.
The result for `Cc1csc(NC(=O)c2ccoc2C)n1` reads 0%.
The result for `COC(=O)CNC(=O)COC(=O)c1cc(Cl)cc(Cl)c1N` reads 0%; that for `CC1CCCCN1CCNC(=O)C1CCN(S(=O)(=O)c2cccc3cccnc23)CC1` (configuration not stated), 0%.
On to `Cc1cccc(-n2ccnc2SCC(=O)Nc2cc(C)on2)c1`, for which the inhibition is 1%.
The result for `C=CCN(CC=C)C(=O)c1ccncc1` reads 0%; that for `CCN(CC)S(=O)(=O)c1ccc(NC(=O)c2cccc3c2C(=O)N(CCOC)C3)cc1`, 4%.
The result for `Cn1c(SCC(N)=O)nnc1C1CCN(S(=O)(=O)c2ccccc2C(F)(F)F)CC1` reads 0%; that for `CCOC(=O)C1CCN(C(=O)CN(c2ccc(Cl)c(C(F)(F)F)c2)S(C)(=O)=O)CC1`, 4%; that for `O=C(O)C1CC=CCC1C(=O)Nc1cccc(F)c1` (configuration not stated), 3%.
The result for `CCOC(=O)C1CCCN(C(=O)c2cc3c(C)nc4ccccc4c3o2)C1` (configuration not stated) reads 7%.
